Laboratory results from PubChem BioAssay (NCATS).
Active and inactive are the calls of the source. Entries that show only a call come without a potency. The call rests on the fitted dose curve; in most records, active means well fitted inhibition curve with a large enough effect; inconclusive means small, poorly fitted or top-dose-only effect; inactive means flat fitted curve, though single readings scatter.

What follows are compounds tested on Nanoluciferase (engineered Oplophorus gracilirostris luciferase) (assay: Primary Nanoluciferase (NLuc) qHTS assay for identification of artifact compounds. (AID 1845222)). Settings: NLuc-conditioned medium, Nano-Glo luminescence, 5 min; series mostly up to 54.1 µM.
Text: PI: Alexander Tropsha Ph.D.
UNC Eshelman School of Pharmacy
University of North Carolina, Chapel Hill, North Carolina
Hits from high-throughput screening (HTS) of chemical libraries are often false positives due to their interference with the assay detection technology. In response to this problem, we generated the largest publicly available library of chemical liabilities and developed a free webtool to predict HTS artifacts, both of which are described herein. More specifically, we generated, curated, and integrated HTS datasets for thiol reactivity, redox activity, and luciferase (firefly and nano) activity. Using these curated datasets, we developed and validated several Quantitative Structure-Interference Relationship (QSIR) models to predict nuisance behavior. […] These models were employed for virtual profiling of the National Center for Advancing Translational Science's (NCATS) in-house library, and 256 compounds for each assay were selected for the experimental validation of nuisance behavior. The BA for these external predictions ranged from 58 to 78% for compounds within the applicability domains of the models. […] The models developed in this study, along with aggregation models previously developed by our group (SCAM Detective) were implemented in "Liability Predictor," an online tool which may be used as part of chemical library design or for triaging HTS hits. Both the models and the curated datasets are publicly available at https://liability.mml.unc.edu/.
SEQUENCE No. (e.g., 1, 2, 3, etc.); […] (e.g., Cells, Incubation, Reagent, etc.); VALUE; DESCRIPTION.
1; Reagent; 2 uL; Nanoluciferase media.
2; Compounds and control; 16 nL; Kalypsis pin tool (Wako USA) equipped with a 1536-well pin head.
4; Reagent; 2 uL; Luciferase enzyme.
6; Detection; Luminescence, ViewLux microplate reader.
NOTES (numbers refer to Sequence numbers above)
1. Medium was collected from the culture flasks of NLuc-expressing S16 cells (80% confluent) prior to cell plating, filtered through a 0.22um filter, and frozen at -20C prior to use. Media was diluted (1:55) and 2 uL was dispensed into all wells of a 1536-well assay plate (solid-bottom white plate; Greiner Bio One, Monroe, NC).
2. A Wako Pin-tool (Wako Automation, Richmond, VA) was used to transfer 16 nL of compounds (consisting of 7-plates in qHTS format, final concentration range 18.3 nM to 114 uM) or control Cilnidipine (final concentration range 623 nM to 80 uM).
3. 15 min. incubation at room temperature protected from light.
4. 2 uL of NLuc substrate (1:100 in Nano-Glo luciferase buffer; Nano-Glo luminescence assay, Promega, Madison, WI) was dispensed for a final assay volume of 4 uL.
5. Plates were centrifuged (121xg, 15 seconds) and incubated for 5 minutes.
6. Samples were read for luminescence on a ViewLux CCD imager (PerkinElmer). Data were normalized to no-enzyme (0% activity) and no-inhibitor (DMSO; 100%) controls and the resulting percent inhibition data were fitted to a 4-parameter Hill equation using NCATS in-house software.

**Q.** With `CC1(C)SC2C(NC(=O)[C@H](NC(=O)N3CCNC3=O)c3ccccc3)C(=O)N2C1C(=O)O` (stereo not given in full) as the compound, how does the Potency read?
**A.** inactive

**Q.** How did the Potency turn out when `COc1ccc(C2(CNC(=O)[C@](C)(Cc3c[nH]c4ccccc34)NC(=O)Nc3ccc([N+](=O)[O-])cc3)CCCCC2)nc1` was run?
**A.** inactive

**Q.** With `NC(=Nc1ccc(CCNCc2cccc(Cl)c2)cc1)c1cccs1` as the compound, how does the Potency read?
**A.** inactive

**Q.** For `CNc1nc(-c2ccc3c(N)n[nH]c3c2)cc(N2CC(C(=O)NC3CCCCC3)CCC2C)n1` (stereo not given), which Potency is on record?
**A.** inactive

**Q.** How did the Potency turn out when `COC1CC(=O)C23C(=O)NC(CC(C)C)C2C(C)C(C)=CC3/C=C(\C)CCC(O)C1O` (stereo not given) was run?
**A.** inactive

**Q.** Which Potency does the source give for `COc1cc(N2CCN(C(C)=O)CC2)ccc1Nc1ncc(Cl)c(Nc2ccc(N3CCN(C(C)=O)CC3)cc2OC)n1` here?
**A.** inactive

**Q.** `CCC(=O)Nc1cccc(Oc2nc(Nc3ccc(N4CCN(C)CC4)cc3OC)ncc2Cl)c1` was tested. Which Potency did it give?
**A.** inactive

**Q.** `COc1cc(O)ccc1OCCNCC(O)COc1cccc2[nH]c3ccccc3c12` (stereo not given) was tested. Which Potency did it give?
**A.** inactive

**Q.** How did the Potency turn out when `COc1ccc(-c2c(C)c(C(=O)NN3CCCCC3)nn2-c2ccc(Cl)cc2Cl)cc1` was run?
**A.** inactive

**Q.** For `CC(=O)c1c(OCCN2CCCCC2)c(OCCC(C)c2ccc(F)cc2)c2oc(C)nc2c1C` (stereo not given), which Potency is on record?
**A.** inactive

**Q.** For `C=C(C)[C@@H]1CC[C@]2(C(=O)O)CC[C@]3(C)C(CCC4[C@@]5(C)C[C@@H](O)[C@H](O)C(C)(C)C5CC[C@]43C)C12` (stereo not given in full), which Potency is on record?
**A.** inactive

**Q.** How did the Potency turn out when `C=C(C)C(=O)O[C@H]1[C@H]2C(=C)C(=O)O[C@@H]2C[C@@H](C)/C=C\C(=O)[C@](C)(O)[C@@H]1OC(C)=O` was run?
**A.** inactive

**Q.** With `CCN(CC)Cc1cccc(/C=C/c2nc3ccc(F)cc3c(=O)n2-c2ccccc2Cl)n1` as the compound, how does the Potency read?
**A.** inactive

**Q.** With `N#Cc1cccc(C#N)c1-c1nc2c3ccccc3c3cc(Cl)ccc3c2[nH]1` as the compound, how does the Potency read?
**A.** inactive

**Q.** How did the Potency turn out when `COc1cc(-c2cc(-c3cccc(O)c3)cnc2N)cc(OC)c1OC` was run?
**A.** inactive

**Q.** `CC(=O)Nc1ccc(C(=O)Nc2ccccc2N)cc1` was tested. Which Potency did it give?
**A.** inactive

**Q.** For `CCOP(=O)(Cc1ccc(C(=O)Nc2ccc(Br)cc2C#N)cc1)OCC`, which Potency is on record?
**A.** inactive

**Q.** `C=C1C(=O)O[C@@H]2CC(C)=C([C@@H](C)CCCO)[C@@H](OC(=O)C(C)C)[C@H]12` was tested. Which Potency did it give?
**A.** inactive

**Q.** For `Cc1cc(CS(=O)(=O)c2ccccc2)cc(OCc2ccc(CN3CCC[C@@H]3CO)cc2)c1`, which Potency is on record?
**A.** inactive

**Q.** Which Potency does the source give for `COc1ccc(-c2nc(-c3cc(C(F)(F)F)cc(C(F)(F)F)c3)n(Cc3ccc(C(N)=O)cc3)c2-c2ccc(OC)cc2)cc1` here?
**A.** inactive

**Q.** Which Potency does the source give for `O=C(/C=C/n1cnc(-c2cc(C(F)(F)F)cc(C(F)(F)F)c2)n1)NNc1cnccn1` here?
**A.** inactive

**Q.** Which Potency does the source give for `COc1ccccc1NC(=O)Nc1ccc2ccccc2c1` here?
**A.** inactive

**Q.** For `Nc1nc(NCC2CCC(CNS(=O)(=O)c3cccc4ccccc34)CC2)nc2ccccc12` (stereo not given), which Potency is on record?
**A.** inactive

**Q.** How did the Potency turn out when `CCC(C)n1cc(C)c2c(C(=O)NCc3c(C)cc(C)[nH]c3=O)cc(-c3ccc(N4CCNCC4)nc3)cc21` (stereo not given) was run?
**A.** inactive

**Q.** `COCCOCCOc1ccc(C2=N[C@@](C)(C(=O)O)CS2)c(O)c1` was tested. Which Potency did it give?
**A.** inactive

**Q.** For `COc1cc2nc(N3CCN(C)CC3)nc(NC3CCN(Cc4ccccc4)CC3)c2cc1OC`, which Potency is on record?
**A.** inactive

**Q.** `Cc1ccc(C2(COC(=O)C(C)C)CO2)c(OC(=O)C(C)C)c1` (stereo not given) was tested. Which Potency did it give?
**A.** inactive

**Q.** `COc1cc(N2CCOCC2)ccc1Nc1ncc(F)c(Nc2ccccc2NS(C)(=O)=O)n1` was tested. Which Potency did it give?
**A.** inactive

**Q.** With `COc1ccc(C(=O)N(CCC(C)C)Cc2nc(C)c(C)n2Cc2ccccc2C)c(OC)c1` as the compound, how does the Potency read?
**A.** inactive

**Q.** Which Potency does the source give for `CC1(C)CC23[C@@H]4CC(=O)[C@@H]2COC(=O)[C@@H]3CC[C@H]41` here?
**A.** inactive

**Q.** With `COc1ccccc1-c1c[nH]c2ncc(-c3cncc(C(=O)N(C)C)c3)cc12` as the compound, how does the Potency read?
**A.** inactive

**Q.** How did the Potency turn out when `Clc1ccccc1CNCC1CCC(CNCc2ccccc2Cl)CC1` (stereo not given) was run?
**A.** inactive

**Q.** How did the Potency turn out when `COc1cc(N2CCN(C)CC2)ccc1Nc1nccc(-c2cn(C)c3cnccc23)n1` was run?
**A.** inactive

**Q.** For `CCN1CCC[C@@H]1CNC(=O)c1ccc2c(c1)NC(=O)/C(=C/c1ccccc1F)S2`, which Potency is on record?
**A.** inactive

**Q.** With `CC(=O)N1CCN([C@H]2CCN(C(=O)N(C)[C@H](C)c3cc(C(F)(F)F)cc(C(F)(F)F)c3)[C@@H](c3ccc(F)cc3C)C2)CC1` as the compound, how does the Potency read?
**A.** inactive

**Q.** How did the Potency turn out when `CC(=O)Nc1nc2c(Oc3cc(-c4ccc(C(F)(F)F)cc4)ncn3)cccc2s1` was run?
**A.** inactive

**Q.** `Cc1nnsc1C(=O)Nc1ccc(-n2nc(C(F)(F)F)cc2C(F)(F)F)cc1` was tested. Which Potency did it give?
**A.** inactive

**Q.** For `CC1OC2O[C@H]3[C@@H](OCC(O)[C@H]3O)OC(=O)C34CCC(C)(C)CC3C3=CCC5C6(C)CC(O)C(OC7OC(CO)C(O)C(O)C7O[C@@H]7OC[C@H](OC(=O)CC(C)(O)CC(=O)OC1C(OC1OCC(O)C(O)C1O)C2O)[C@@H](O)[C@H]7O)C(C)(CO)C6CCC5(C)C3(C)CC4` (stereo not given in full), which Potency is on record?
**A.** inactive

**Q.** Which Potency does the source give for `COc1ccc(NS(=O)(=O)c2sc3ccc(Cl)cc3c2C)cc1N1CCNCC1` here?
**A.** inactive

**Q.** With `COc1cc2ncnc(Oc3cccc(NC(=O)Nc4cc(C(C)(C)C(F)(F)F)on4)c3)c2cc1OC` as the compound, how does the Potency read?
**A.** inactive
